Screens (PubChem)
An excerpt weighted towards active compounds, which were near 2.1% of everything screened.
ARNT TACC3 PPI – ARNT/TACC3 interaction disruption. AID 623870. AlphaScreen His-ARNT PAS-B/GST-TACC3 binding, luminescence; TACC3 fragment carries E629A point mutation. inhibition, % at 9.99 µM. actives 0.66% (n = 390,000). Q9Y6A5;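 active = mean inhibition of replicates at least 50% and at least half of replicates each reaching 50%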;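 note: 0% = complete ARNT plus TACC3 wells and 100% = ARNT alone without TACC3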
rRNA inh HTS – selective bacterial rRNA inhibition in E. coli | E. coli WT GFP vs humanized-ribosome RFP mutants, fluorescence, 24 h; hits give low values; DMSO median 0, no signal -100 | GFP signal change (wild-type ribosome), % (test concentration not listed) | actives 1.6% (n = 350,000) | AID 720706;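 active = significant combined selectivity score with lowered wild-type GFP, culture density cut under 30%, mutant RFP and density less affected; inactive = any of these conditions unmet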
ERAP1 HTS inh – blocks human ERAP1 aminopeptidase activity; recombinant ERAP1, Leu-AMC fluorescence, 60 min; inhibition, % at 10.7 µM; actives 0.15% (n = 340,000); Q9NZ08;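 active = mean replicate inhibition of at least 30%, or all replicates individually reaching that 30% level; inactive = mean below 30% and not every replicate reaching it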;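 note: 0% = neutral control wells and 100% = L-leucinethiol positive control wells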
Target sequence (Q9NZ08 whole entry, looked up): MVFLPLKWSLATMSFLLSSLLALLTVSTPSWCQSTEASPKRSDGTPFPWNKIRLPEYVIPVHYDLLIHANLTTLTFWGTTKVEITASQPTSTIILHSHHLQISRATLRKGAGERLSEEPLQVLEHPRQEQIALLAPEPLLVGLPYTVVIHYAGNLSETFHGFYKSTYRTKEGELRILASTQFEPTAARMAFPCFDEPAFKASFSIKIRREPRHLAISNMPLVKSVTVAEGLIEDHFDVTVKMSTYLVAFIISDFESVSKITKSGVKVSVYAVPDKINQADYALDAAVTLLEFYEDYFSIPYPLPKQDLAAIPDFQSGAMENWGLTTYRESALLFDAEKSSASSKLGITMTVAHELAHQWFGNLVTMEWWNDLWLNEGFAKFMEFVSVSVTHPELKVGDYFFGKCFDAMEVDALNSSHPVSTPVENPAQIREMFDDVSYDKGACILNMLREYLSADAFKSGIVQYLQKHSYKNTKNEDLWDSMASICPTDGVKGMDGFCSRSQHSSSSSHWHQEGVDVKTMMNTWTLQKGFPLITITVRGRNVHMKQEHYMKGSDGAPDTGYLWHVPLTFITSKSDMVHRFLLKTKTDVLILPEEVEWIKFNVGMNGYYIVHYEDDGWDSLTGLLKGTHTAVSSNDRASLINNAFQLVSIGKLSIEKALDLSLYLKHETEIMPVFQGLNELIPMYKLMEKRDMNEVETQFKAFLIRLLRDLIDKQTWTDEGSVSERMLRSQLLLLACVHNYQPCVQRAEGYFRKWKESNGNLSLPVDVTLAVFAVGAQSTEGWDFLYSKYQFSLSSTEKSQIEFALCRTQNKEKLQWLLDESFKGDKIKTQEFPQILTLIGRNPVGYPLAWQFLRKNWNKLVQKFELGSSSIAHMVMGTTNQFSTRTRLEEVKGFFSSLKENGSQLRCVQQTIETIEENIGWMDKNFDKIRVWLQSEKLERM
CFTR F508del cor – CFTR F508del correction in bronchial cells; CFBE cells, YFP halide quenching; stimulated with forskolin plus potentiator P3; % fluorescence drop versus neutral controls; activity (quench increase), % at 7.58 µM; actives 0.36% (n = 350,000);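 active = mean added fluorescence quench of at least 8% versus neutral control, with both replicates also reaching 8%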;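 note: cells transiently co-express mutant CFTR-F508del with the halide-sensitive YFP; corrector assay measuring rescue of mutant channel to the surface after 24 h compound exposure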
PvdQ inh – blocks Pseudomonas aeruginosa PvdQ acylase activity. AID 488965. inhibition, % at 10 µM. purified PvdQ acylase, fluorescence plate reader. actives 0.063% (n = 340,000); in the data active = inhibition above about 30%, passing the limit was not always enough;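 note: 0% = vehicle neutral wells and 100% = reference inhibitor wells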
ARNT Alpha ctr-1 – interferes with AlphaScreen signal, flagging false ARNT-TACC3 hits. shares compounds with ARNT TACC3 PPI. His-ARNT PASB-GST AlphaScreen artifact counter-screen, luminescence. AC50, µM (series often up to 68 µM), for inactives: at the top dose activity change, negative = signal decrease. actives 50% (n = 1,200);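 active = every separate test run was called active for a drop in luminescence, with AC50 within twice the top valid dose, actives reach about 71 µM in these data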
ARNT Alpha ctr-2 – AlphaScreen artifact flagged for ARNT-TACC3 inhibitors | Dual-tagged His-ARNT PASB-GST AlphaScreen artifact counter-screen | AC50, µM | actives 70% (n = 45) | shares compounds with ARNT TACC3 PPI;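 active = luminescence drop, with half-maximal potency fitted within twice the sample's top valid dose, cut at about 70 µM in these data; inactive = the rest, including signal moving the wrong way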
The depositor's hits bear a star; i = inactive; · = no result shown; + = active, no number; [ ] = remark or other dose.

SMILES	ARNT TACC3 PPI	rRNA inh HTS	ERAP1 HTS inh	CFTR F508del cor	PvdQ inh	ARNT Alpha ctr-1	others
CSc1ccc(-c2nnc(NC(=O)c3ccc(S(=O)(=O)N4CCC(C)CC4)cc3)o2)cc1	·	·	·	·	·	·	ARNT Alpha ctr-2=59*
COc1cc(/C=N/NC(=O)c2cncc(Br)c2)cc([N+](=O)[O-])c1O	58*	-13	·	-1	7	36µM*
COc1ccc(/C=C/C(=O)OCC(=O)N2c3ccccc3CC2C)c(OC)c1 (stereo not given)	·	3	1	-7	·	·
Cc1cccc(Oc2nc(-c3ccccn3)nc3ccccc23)c1	65*	-18	·	4	4	-18%
Oc1ccc(Cn2ccnc2)c2cccnc12	58*	-13	-3	0	-1	6.2µM*
C[C@H]1CN([C@@H](C)CO)C(=O)c2cc(Br)cnc2O[C@@H]1CN(C)C(=O)Nc1ccccc1	-11	-2	0	-3	·	·
CCc1c(C)c2ccc(O)c(CN3CCCC3)c2oc1=O	·	15	10	3	6	·
CC(C)Cc1nnc(NC(=O)c2cccc(S(=O)(=O)N3CCOCC3)c2)s1	·	-1	2	-4	-10	·	ARNT Alpha ctr-2=i
COc1ccccc1Nc1cc2cc(Br)ccc2c(=O)[nH]1	55*	5	1	2	15	-26%
CCCC#Cc1ccc([C@@H]2[C@@H](CO)N3C(=O)CN(C(=O)Nc4cc(F)ccc4F)C[C@H]23)cc1	·	0	·	·	·	·
O=C(O)c1cc2c(cn1)[nH]c1ccccc12	75*	5	-17	3	-19	9.7µM*
COc1ccc(NC(=O)N[C@H]2CC[C@H](CCn3cc(-c4ccccn4)nn3)O[C@@H]2CO)cc1	20*	1	1	-1	·	36µM*
O=C(O)Cn1c(=O)cnc2ccccc21	-2	·	·	·	-11	·
CC=Cc1ccc2n(c1=O)C[C@H]1[C@H](CO)[C@@H](C(=O)NC3CCC3)[C@@H]2N1S(=O)(=O)c1cn(C)cn1 (mixture of isomers)	+	0	0	·	·	-2%[38 µM]
Cc1ccc(Nc2nc(-c3ccccn3)nnc2-c2ccccc2)cn1	·	·	·	·	·	0.42µM*
O=C(N[C@H]1CC[C@H](CCn2cc(-c3ccccn3)nn2)O[C@@H]1CO)c1ccncc1	65*	0	-4	2	·	48µM*
C=CCOC(=O)[C@H]1[C@@H]2C(=O)O[C@@H](c3ccccc3)[C@@H](c3ccccc3)N2[C@@H](c2ccc(OCCOC(=O)[C@@H]3C[C@@H]4C(=O)NCC(=O)N4[C@@H]3c3cccc(OCCO)c3)cc2)[C@]12C(=O)Nc1ccc(I)cc12	26	·	-3	-5	·	·
CC(C)c1ccc(O)c(NC(=O)c2ncn[nH]2)c1	31*	1	0	·	-26	-7%
CCC(=O)NC(c1ccc(C)cc1)c1cc([N+](=O)[O-])c2cccnc2c1O (stereo not given)	58*	·	·	·	1	11µM*
Cc1ccc(C2=CSC3=NS(=O)(=O)CCN23)cc1	50*	7	0	-1	11	-8%
O=C(Nc1cccc(F)c1)c1cccnc1NCCc1ccccc1	+	·	·	·	1	-4%
CC(=O)C1=C(C)N(CC(C)C)C(=S)NC1c1ccc(Br)cc1 (stereo not given)	·	-1	1	0	·	·
Nc1ccc(C(O)(C(F)(F)F)C(F)(F)F)cc1	-1	·	·	·	4	·
COc1ccc(S(=O)(=O)Nc2ccc3c(c2)C(=O)N([C@@H](C)CO)C[C@H](C)[C@@H](CN(C)S(=O)(=O)c2ccccc2)O3)cc1	-10	3	2	4	·	·
COCc1ccc(O)c2ncccc12	75*	·	·	·	-7	16µM*
SMILES	ARNT TACC3 PPI	rRNA inh HTS	ERAP1 HTS inh	CFTR F508del cor	PvdQ inh	ARNT Alpha ctr-1	others
CCC(=O)NC(c1cc(Cl)c2cccnc2c1O)C1CC1 (stereo not given)	58*	3	-2	1	-16	37µM*
O=C(N[C@H]1CC[C@H](CCn2cc(-c3ccccn3)nn2)O[C@H]1CO)c1ccncc1	66*	-1	-1	1	·	39µM*
CCCC#Cc1cnc2c(c1)C(=O)N([C@@H](C)CO)C[C@H](C)[C@H](CN(C)S(=O)(=O)c1cn(C)cn1)O2	·	5	·	3	·	·
O=C(NCCCn1ccnc1)c1ccc2nccnc2c1	58*	2	3	-1	8	-8%
CCCN1C[C@H](C)[C@@H](OC)CN(C)C(=O)c2cc(NC(=O)c3ccccc3F)ccc2OC[C@H]1C	-10	-1	-2	0	·	·
O=C(NC1CCCC1)C(c1ccncc1)N(Cc1ccccc1)C(=O)c1ccc(-c2ccccc2)[nH]1 (stereo not given)	-3	·	·	·	-12	·
COc1ccc([Si](C)(C)[C@@H]2[C@@H](CCO)O[C@]3(C(=O)N4c5c(cc(OC)cc53)C(C)=CC4(C)C)[C@H]2C)cc1	52*	·	-2	-10	·	9µM*
N#CC1=C(N)Oc2c(ccc3cccnc23)C1c1ccccc1 (stereo not given)	57*	-1	3	17*	5	71µM*
Cc1cc(C)c(S(=O)(=O)N2CCOC2CNC(=O)C(=O)NCCCn2ccnc2)c(C)c1 (stereo not given)	63*	5	-5	1	-11	42µM*
C[C@H]1CN([C@@H](C)CO)C(=O)Cc2cc(NC(=O)CCCCCC(=O)Nc3ccccc3N)ccc2O[C@H]1CN(C)Cc1ccc(-c2ccccc2)cc1	-1	-4	1	0	·	·
COc1ccc(NC(=O)Nc2ccc3c(c2)C(=O)N([C@H](C)CO)C[C@@H](C)[C@@H](CN(C)C(=O)CCC(F)(F)F)OCCCC[C@H](C)O3)cc1	+	-2	0	2	·	-17%[42 µM]
O=C(COC(=O)c1ccc(O)cc1)Nc1ccc(OC(F)F)cc1	-11	10	0	-4	-7	·
Cc1nnc(NC(=O)C2CCN(S(=O)(=O)c3cc([N+](=O)[O-])ccc3Cl)CC2)o1	52*	-7	-2	-1	10	-20%
N#C[C@H]1[C@H](c2ccccc2-c2ccc(F)cc2)[C@H](CO)N1c1ncc(-c2ccccc2)s1	·	-2	3	1	·	·
C[C@@H]1CCCCO[C@@H](CN(C)Cc2ccc(Cl)c(Cl)c2)[C@H](C)CN([C@H](C)CO)C(=O)c2cc(NC(=O)CCC(F)(F)F)ccc2O1	-2	1	1	4	·	·
COc1ccccc1C(=O)Oc1ccc2c(c1)O/C(=C\c1ccncc1)C2=O	-1	10	2	·	3	·
Cc1noc(C)c1S(=O)(=O)Nc1ccc2c(c1)C(=O)N([C@@H](C)CO)C[C@H](C)[C@H](CN(C)C(=O)Nc1cccc3ccccc13)OCCCC[C@H](C)O2	2	3	-3	1	·	·
C[C@@H]1CCCCO[C@@H](CN(C)Cc2ccc(C(F)(F)F)cc2)[C@H](C)CN([C@H](C)CO)C(=O)c2cc(NC(=O)CCC(F)(F)F)ccc2O1	-3	4	1	6	·	·
O=C(Nc1ncc2ccccc2n1)c1cc(-c2ccccc2)on1	·	·	·	·	·	6%[38 µM]
O=C(C1CCCC1)N1C[C@@H]2[C@H](c3ccccc31)[C@H](CO)N2C(=O)Cc1ccccn1	51*	4	-2	-1	·	-12%[42 µM]
C[C@H](CO)N1C[C@H](C)[C@H](CN(C)S(=O)(=O)c2ccc(C#N)cc2)OCc2ccccc2-c2c(n(C)c3ccccc23)C1=O	12	-1	0	0	·	·
COc1ccc(S(=O)(=O)N2CCCc3nc(-c4ccc(Br)cc4)ccc32)cc1	·	12	-5	2	·	·
